# Several values for one entry are separate records, joined by “and”; a condition that tells them apart may be missing. Equal values may be shown once. Activity calls are given as the source filed them.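 Rule for the calls, unless noted: active = z-score of at least 1.8 in each of two replicates, scored against plate mean and spread of sample wells; inactive = the rest.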 Starred links: 1 amine or outer side, 2 acyl side, 3 side chain; linkers in the order of their positions; H or OH if unused. Positions of bridges follow the written chain, without caps; N, C: chain ends. Non-standard residues stand in square brackets, D forms with d. Residues, ends and D or L forms follow the SMILES beside them. Chains are numbered I, II in the order given. Actinocin(9to1) = Cc1c2oc3c(C)ccc(C(=O)[*:1])c3nc-2c(C(=O)[*:2])c(N)c1=O; NMeV = CN[C@H](C(=O)O)C(C)C; Sar = CNCC(=O)O
# Experiments:
# [1] = viability loss with induced miR-34 in A549 – imaging, A549 dox-inducible miR-34, nuclei and caspase counts, primary screen (AID 1347080;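 active = compounds whose cell count with miR-34 switched on is under 0.7 times the count with it off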); conditions: A549 miR-34 inducible, Hoechst nuclei count, 48 h
# [2] = galactose survival enhancers in mitochondrial complex I cybrids – cell-based, galactose medium, ATP luminescence, primary screen (AID 1645843); conditions: complex I mutant cybrid cells, 72 h, stronger effect = higher value;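 note: positive z means more ATP and so rescue of galactose-driven cybrid death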
# [3] = chitosan synthesis blockers in C. neoformans – flow cytometry, Cibacron Brilliant Red staining (AID 1347148; call rule not given here;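 note: compound exposure lasted three days at 37 degrees C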); conditions: Cryptococcus neoformans chitosan, stronger effect = lower value; at 10 µM unless noted
# [4] = blockers of cellular phospholipid synthesis – cell-based, LOPAC library, screen 4, primary screen (AID 1347384; call rule not given here); conditions: animal cells, phospholipid biosynthesis inhibition screen; at 10 µM
# [5] = MELAS cybrid and Rieske KO viability enhancers – cell-based, MELAS cybrids, Rieske KO mouse fibroblasts, CellTiter-Glo, primary screen (AID 1508586;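 active = mean z-score across replicates of 1.96 or higher in either the MELAS or the Rieske mutant cell line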;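 note: z relative to plate mean and SD of compound and empty wells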); conditions: low glucose
# [6] = target: NAD(+) hydrolase SARM1 (Homo sapiens) (UniProt Q6SZW1); experiment: blocking NAD cleavage by SARM1 SAM-TIR – cell lysate, NAD-Glo luminescence (AID 1508614;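 active = compound whose remaining NAD level is above about 45 nM, limit read from the data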;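 note: higher remaining NAD means stronger inhibition of SARM1 NADase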); conditions: SAM-TIR HEK293T lysate NADase, at 1 µM, stronger effect = higher value
# [7] = target: Mitogen-activated protein kinase 7 (Homo sapiens) (UniProt Q13164); experiment: Gal4-ERK5 driven luciferase induction – cell-based, HTS, primary screen (AID 1508626;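 active = luciferase signal above three times the same-plate solvent-only control wells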;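 note: luciferase driven by Gal4-ERK5 fusion binding five Gal4 sites before minimal TATA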); conditions: HeLa Gal4-ERK5 transactivation, 18 h, at 5 µM, stronger effect = higher value
# [8] = stronger effect = lower value, cell number ratio, induced over uninduced
# [9] = measured here: relative caspase fold change +Dox/-Dox
# [10] = measured here: total cells with miR-34 induction, stronger effect = lower value
# [11] = measured here: total cells without miR-34 induction
# [12] = MELAS cybrid survival, CellTiter-Glo 48 h, stronger effect = higher value
# [13] = Rieske KO mouse fibroblast survival, CellTiter-Glo 72 h
# Chain of Mitogen-activated protein kinase 7 (Homo sapiens) (Q13164 whole entry, looked up, the tested form may be a part): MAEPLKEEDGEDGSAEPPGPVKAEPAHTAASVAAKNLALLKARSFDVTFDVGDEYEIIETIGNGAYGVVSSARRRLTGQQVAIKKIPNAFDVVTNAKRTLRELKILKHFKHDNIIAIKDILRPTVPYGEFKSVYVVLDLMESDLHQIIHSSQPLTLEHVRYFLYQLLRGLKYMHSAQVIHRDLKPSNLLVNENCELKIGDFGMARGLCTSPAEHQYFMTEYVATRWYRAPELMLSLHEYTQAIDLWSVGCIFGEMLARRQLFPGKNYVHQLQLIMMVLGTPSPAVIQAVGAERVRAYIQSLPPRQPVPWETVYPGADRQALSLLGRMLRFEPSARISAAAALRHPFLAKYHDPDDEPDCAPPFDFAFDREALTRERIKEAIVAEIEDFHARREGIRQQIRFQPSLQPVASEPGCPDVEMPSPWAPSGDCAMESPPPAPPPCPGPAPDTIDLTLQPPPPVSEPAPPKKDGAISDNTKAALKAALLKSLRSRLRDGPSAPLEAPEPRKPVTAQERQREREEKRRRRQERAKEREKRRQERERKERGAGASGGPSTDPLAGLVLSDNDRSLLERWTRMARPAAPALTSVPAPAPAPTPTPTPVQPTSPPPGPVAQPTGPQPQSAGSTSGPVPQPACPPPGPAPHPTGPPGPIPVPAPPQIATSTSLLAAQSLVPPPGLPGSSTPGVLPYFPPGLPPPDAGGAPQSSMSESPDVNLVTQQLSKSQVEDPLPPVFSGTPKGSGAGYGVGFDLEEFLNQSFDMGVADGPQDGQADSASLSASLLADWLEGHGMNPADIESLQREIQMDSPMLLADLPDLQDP
# Chain of NAD(+) hydrolase SARM1 (Homo sapiens) (Q6SZW1 whole entry, looked up, the tested form may be a part): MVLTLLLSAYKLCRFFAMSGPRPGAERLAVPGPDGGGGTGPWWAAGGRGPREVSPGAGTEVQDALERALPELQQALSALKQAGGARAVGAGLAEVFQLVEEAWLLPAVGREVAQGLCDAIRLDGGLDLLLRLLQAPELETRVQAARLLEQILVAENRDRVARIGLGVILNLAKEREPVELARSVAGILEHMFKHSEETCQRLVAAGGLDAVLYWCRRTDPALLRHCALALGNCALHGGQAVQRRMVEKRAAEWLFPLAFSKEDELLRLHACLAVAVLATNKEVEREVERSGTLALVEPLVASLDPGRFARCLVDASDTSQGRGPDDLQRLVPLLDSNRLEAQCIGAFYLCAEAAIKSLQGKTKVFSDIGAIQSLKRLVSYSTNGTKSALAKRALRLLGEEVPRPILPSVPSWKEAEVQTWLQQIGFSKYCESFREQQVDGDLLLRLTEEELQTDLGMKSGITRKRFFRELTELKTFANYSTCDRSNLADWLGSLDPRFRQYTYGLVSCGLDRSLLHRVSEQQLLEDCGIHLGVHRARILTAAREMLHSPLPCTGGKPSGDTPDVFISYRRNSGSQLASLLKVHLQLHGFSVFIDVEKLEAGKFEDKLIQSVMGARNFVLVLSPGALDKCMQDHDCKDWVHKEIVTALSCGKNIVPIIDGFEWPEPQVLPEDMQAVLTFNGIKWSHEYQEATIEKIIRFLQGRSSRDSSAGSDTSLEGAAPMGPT
smiles,measurement,setting,value
CCN(CC)CC1CCCCN1CC(=O)N1c2ccccc2C(=O)Nc2cccnc21 (configuration not stated),fold change,[1]; [8],0.915 (inactive) and 0.926 (inactive)
same,fold change,[1]; [9],1.68 and 0.696
same,cell count,[1]; [10],10100 and 9240
same,cell count,[1]; [11],11000 and 9980
same,z-score,[2],0.18 (inactive) and -0.135 (inactive)
CCCOc1ccccc1-c1nc2n[nH]nc2c(=O)[nH]1,fold fluorescence,[3],6.79 [at 184.3 µM] (inactive)
same,outcome,[4],inactive
same,z-score,[5]; [12],0.137 (inactive) and -0.665 (inactive)
same,z-score,[5]; [13],-0.13 and -0.629
same,remaining NAD,[6],10 nM (inactive)
same,z-score,[2],0.78 (inactive) and -0.305 (inactive) and 1.09 (inactive)
C[C@@H]1CN(CCCn2c3ccccc3c3ccccc32)C[C@H](C)N1,fold change,[1]; [8],0.959 (inactive)
same,fold change,[1]; [9],0.675
same,cell count,[1]; [10],8000
same,cell count,[1]; [11],8340
same,z-score,[2],-0.695 (inactive)
COc1cc(C)c(Cc2cnc(N)nc2N)cc1OC,fold change,[1]; [8],0.944 (inactive)
same,fold change,[1]; [9],1.06
same,cell count,[1]; [10],9440
same,cell count,[1]; [11],10000
same,z-score,[2],0.02 (inactive)
O=C1CC2(CCCC2)CC(=O)N1CCNCC1COc2ccccc2O1 (configuration not stated),fold change,[1]; [8],0.839 (inactive) and 0.901 (inactive)
same,fold change,[1]; [9],1.72 and 0.868
same,cell count,[1]; [10],8960 and 8470
same,cell count,[1]; [11],10700 and 9400
same,z-score,[2],0.655 (inactive) and -0.78 (inactive)
O=c1c(-c2ccccc2)c1-c1ccccc1,fold change,[1]; [8],0.804 (inactive)
same,fold change,[1]; [9],1.52
same,cell count,[1]; [10],4690
same,cell count,[1]; [11],5830
same,z-score,[2],-1.44 (inactive)
Oc1cccc(O)c1,fold change,[1]; [8],0.918 (inactive)
same,fold change,[1]; [9],2.54
same,cell count,[1]; [10],12000
same,cell count,[1]; [11],13100
same,remaining NAD,[6],10 nM (inactive)
same,luciferase signal,[7],20 AU (inactive)
NCC1CCC(C(=O)Oc2ccc(CCC(=O)O)cc2)CC1 (configuration not stated),fold change,[1]; [8],0.97 (inactive)
same,fold change,[1]; [9],1.97
same,cell count,[1]; [10],9870
same,cell count,[1]; [11],10200
same,z-score,[2],0.62 (inactive)
Nc1ccc(C(=O)O)c(O)c1,cell count,[1]; [11],10200 and 11500 and 13800
same,z-score,[5]; [12],-0.177 (inactive) and -0.201 (inactive) and 0.567 (inactive)
same,z-score,[5]; [13],-0.173 and -0.712 and -0.26
same,remaining NAD,[6],10 nM (inactive)
same,luciferase signal,[7],44 AU (inactive)
same,z-score,[2],0.45 (inactive)
"Cc1c2oc3c(C)ccc(C(=O)N[C@@H]4C(=O)N[C@H](C(C)C)C(=O)N5CCC[C@H]5C(=O)N(C)CC(=O)N(C)[C@@H](C(C)C)C(=O)O[C@@H]4C)c3nc-2c(C(=O)N[C@@H]2C(=O)N[C@H](C(C)C)C(=O)N3CCC[C@H]3C(=O)N(C)CC(=O)N(C)[C@@H](C(C)C)C(=O)O[C@@H]2C)c(N)c1=O (I: T[dV]P[Sar][NMeV] / II: T[dV]P[Sar][NMeV]; ester I:1-I:C, II:1-II:C; linker I:N-II:N via Actinocin(9to1))",fold fluorescence,[3],23.3 [at 107.6 µM] (inactive)
same,remaining NAD,[6],10 nM (inactive)
same,luciferase signal,[7],16 AU (inactive)
C=C[C@@]1(C)CC(=O)[C@]2(O)[C@@]3(C)[C@@H](O)CCC(C)(C)[C@@H]3[C@H](O)[C@H](OC(C)=O)[C@@]2(C)O1,fold change,[1]; [8],0.943 (inactive)
same,fold change,[1]; [9],1.09
same,cell count,[1]; [10],9780
same,cell count,[1]; [11],10400
same,remaining NAD,[6],10 nM (inactive)
same,luciferase signal,[7],44 AU (inactive)
same,z-score,[2],-0.315 (inactive)
O=C(O)c1ccc(S(=O)(=O)N(Cl)Cl)cc1,fold change,[1]; [8],0.899 (inactive)
same,fold change,[1]; [9],0.716
same,cell count,[1]; [10],11500
same,cell count,[1]; [11],12800
same,remaining NAD,[6],10 nM (inactive)
same,luciferase signal,[7],48 AU (inactive)
CC(=O)Nc1c(I)cc(I)c(C(=O)O)c1I,fold change,[1]; [8],0.913 (inactive)
same,fold change,[1]; [9],2.27
same,cell count,[1]; [10],12100
same,cell count,[1]; [11],13200
same,remaining NAD,[6],10 nM (inactive)
same,luciferase signal,[7],40 AU (inactive)
CC1CCN(CCCC(=O)c2ccc(F)cc2)CC1,fold change,[1]; [8],0.922 (inactive) and 0.888 (inactive) and 0.964 (inactive)
same,fold change,[1]; [9],0.574 and 0.823 and 1.18
same,cell count,[1]; [10],9000 and 9720 and 9030
same,cell count,[1]; [11],9760 and 10900 and 9370
same,z-score,[2],0.28 (inactive) and -0.14 (inactive)
O=C(c1ccc(F)cc1)C1CCN(CCn2c(=S)[nH]c3ccccc3c2=O)CC1,fold change,[1]; [8],0.921 (inactive) and 0.889 (inactive)
same,fold change,[1]; [9],1.65 and 1.01
same,cell count,[1]; [10],8480 and 7360
same,cell count,[1]; [11],9210 and 8290
same,z-score,[2],-0.715 (inactive) and -0.61 (inactive)
NC1CCN(c2cccc(Cl)n2)CC1,fold change,[1]; [8],0.969 (inactive) and 0.942 (inactive)
same,fold change,[1]; [9],1.72 and 1.85
same,cell count,[1]; [10],9480 and 9570
same,cell count,[1]; [11],9780 and 10200
same,z-score,[2],0.81 (inactive) and 0.31 (inactive)
COc1cc(-c2ccc(=O)[nH]n2)ccc1OC(F)F,fold fluorescence,[3],7.45 [at 186.4 µM] (inactive)
same,z-score,[5]; [12],1.87 (inactive) and 1.14 (inactive)
same,z-score,[5]; [13],-0.582 and -0.616
same,z-score,[2],0.03 (inactive) and -0.045 (inactive) and 0.53 (inactive)
CN1CCCN=C1COC(=O)C(O)(c1ccccc1)C1CCCCC1 (configuration not stated),fold change,[1]; [8],0.832 (inactive)
same,fold change,[1]; [9],3.67
same,cell count,[1]; [10],10300
same,cell count,[1]; [11],12400
same,remaining NAD,[6],10 nM (inactive)
same,luciferase signal,[7],80 AU (inactive)
O=C(O)c1ccccc1Nc1cccc(C(F)(F)F)c1,fold fluorescence,[3],5.28 [at 177.8 µM] (inactive)
same,z-score,[5]; [12],-0.231 (inactive) and 0.292 (inactive) and -0.218 (inactive)
same,z-score,[5]; [13],-0.153 and 0.0506 and 0.216
same,remaining NAD,[6],10 nM (inactive)
same,luciferase signal,[7],56 AU (inactive)
same,z-score,[2],0.44 (inactive)
CO/N=C1\CN(c2nc3c(cc2F)c(=O)c(C(=O)O)cn3C2CC2)CC1CN (configuration not stated),fold change,[1]; [8],0.847 (inactive)
same,fold change,[1]; [9],1.93
same,cell count,[1]; [10],10700
same,cell count,[1]; [11],12600
same,remaining NAD,[6],10 nM (inactive)
same,luciferase signal,[7],40 AU (inactive)

# Source: PubChem BioAssay
